Hits are enriched below; roughly 2.4% of the tested compounds scored in any of these assays.
D2 ag-1: Beta-Arrestin HTS for Positive Allosteric Modulators of the Human D2 Dopamine Receptor: Agonists. D(2) dopamine receptor (Homo sapiens), P14416. DiscoveRx PathHunter D2 beta-arrestin, luminescence, 90 min; 100% = 57 uM dopamine signal. activation, % (test concentration not listed). hit rate 0.084% among 360,000. AID 624465, 2012; in the data active = activation above about 40%
Target sequence (P14416 whole entry, looked up): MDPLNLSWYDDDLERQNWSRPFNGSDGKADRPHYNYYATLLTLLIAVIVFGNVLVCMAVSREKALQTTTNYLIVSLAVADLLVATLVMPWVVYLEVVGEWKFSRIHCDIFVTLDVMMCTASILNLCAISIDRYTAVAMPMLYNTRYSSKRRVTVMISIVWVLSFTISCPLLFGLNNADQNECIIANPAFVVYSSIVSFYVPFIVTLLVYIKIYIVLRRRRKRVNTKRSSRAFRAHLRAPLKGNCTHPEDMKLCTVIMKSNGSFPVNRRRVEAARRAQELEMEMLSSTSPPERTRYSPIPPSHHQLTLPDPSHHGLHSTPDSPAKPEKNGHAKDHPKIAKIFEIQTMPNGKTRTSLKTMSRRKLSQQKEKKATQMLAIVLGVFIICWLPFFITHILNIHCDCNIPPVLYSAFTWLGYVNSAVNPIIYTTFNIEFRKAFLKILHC
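Agonist mode: compounds alone added to overnight-plated D2 PathHunter cells for 90 min at 37 C, with 57 uM final dopamine (EC100) defining full response. Beta-arrestin recruitment detected by chemiluminescent reagent, read after 1 h at ambient temperature.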
D2 PAM-1: Beta-Arrestin HTS for Positive Allosteric Modulators of the Human D2 Dopamine Receptor: Potentiators; D(2) dopamine receptor (Homo sapiens), P14416; DiscoveRx D2 beta-arrestin cells, luminescence, 90 min; 100% = 57 uM dopamine signal; potentiation, % (no concentration beside the values); hit rate 0.23% among 360,000; AID 624464, 2012; in the data active = potentiation above about 50%
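PathHunter beta-arrestin assay in DiscoveRx D2 cells. Compounds were added with an EC20 of dopamine (50 nM final) for 90 min at 37 deg C. Luminescence was read 1 h after detection reagent, with 57 uM dopamine as the EC100 control.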
D2 antag: HTS Assay for Allosteric Antagonists of the Human D2 Dopamine Receptor: Primary Screen for Antagonists; D(2) dopamine receptor (Homo sapiens), P14416; HEK293 TREx D2 cells, calcium flux, dopamine EC80; inhibition, % at 10 µM; hit rate 2% among 340,000; AID 485344, 2010; in the data active = inhibition above about 30%; inactive = below that, where a call was filed; also: 0% is about no effect
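Tetracycline-induced HEK293 T-REx cells expressing D2 force-coupled to calcium signalling were dye-loaded, exposed to compound for 180 s, then challenged with an EC80 of dopamine; calcium flux was followed kinetically for a further 180 s.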
D2 PAM-2: HTS Assay for Positive Allosteric Modulators of the Human D2 Dopamine Receptor: Primary Screen for Potentiators; D(2) dopamine receptor (Homo sapiens), P14416; HEK293 T-REx D2, calcium flux, EC20 dopamine potentiation; potentiation, % at 10 µM; hit rate 0.34% among 340,000;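 active = potentiation over 3 SD above the plate norm, cut at about 30% in these data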; also: 0% is about no effect
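Calcium flux readout, no-wash dye, 1 read/s. Inducible HEK293 Trex D2 line, overnight 30 C. Compound alone 180 s (agonist flags), then EC20 dopamine, another 180 s to score potentiation.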
D2 ag-2: HTS Assay for Allosteric Agonists of the Human D2 Dopamine Receptor: Primary Screen for Agonists | activation, % at 2 µM | HEK293 T-REx D2 cells, calcium flux agonist mode | hit rate 0.53% among 340,000 | D(2) dopamine receptor (Homo sapiens), P14416;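 active = activation over 3 SD above normal in the single-dose calcium agonist read, cut at about 30% in these data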; also: 0% is about no effect
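Agonism is scored from calcium flux in a force-coupled, inducible HEK293 cell line expressing D2, read kinetically for 180 s after compound addition against dopamine controls.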
Active calls of the source: *; ? = inconclusive; / = no result shown.

SMILES	D2 ag-1	D2 PAM-1	D2 antag	D2 PAM-2	D2 ag-2
Cc1ccc2cccc(NC(=O)c3ccc(-c4ccc(Cl)cc4Cl)o3)c2n1	/	/	/	-1.7	-0.7
COc1ccccc1N1CCN(S(=O)(=O)CCNC(=O)CC2CCCC2)CC1	-0.2	-43.8	/	/	/
COc1ccc(C(C)=O)cc1CC(=O)Nc1ccccc1-c1ccccc1	-5.8	3.8	-3.8	31.2*	-1.1
CCCCNC(=S)Nc1ccc(Cl)cc1	-3.0	-20.7	4.4	-3.1	1.1
CSc1ccc(OC2CCCCC2NS(=O)(=O)c2ccccc2)cc1 (stereo unspecified)	-5.8	-4.7	6.5	4.9	-0.7
Cc1ccc(C)c(NC(=O)c2ccc3c(c2)CCN3S(C)(=O)=O)c1	1.8	2.0	/	1.4	/
COc1ccc(C2(c3ccc(OC)cc3)NC(=O)N(CC(=O)Nc3cc(C)ccc3OC)C2=O)cc1	-5.7	-12.3	-22.8	3.0	-0.4
CCOC(=O)C1=C(N)Oc2cc(O)ccc2C1c1cccc([N+](=O)[O-])c1 (stereo unspecified)	1.6	-4.6	-14.8	1.6	-0.7
CC(=O)Nc1sc(N/N=C\c2ccc(O)cc2)nc1-c1cccs1	6.7	14.0	-16.9	12.8	-1.4
Cc1ccc(NC(=O)NCCN2CCCCC2)cc1Cl	-1.9	-10.1	-19.0	-28.1	1.0
CCc1cc2cccc(C)c2nc1SCC(=O)c1ccc(NC(C)=O)cc1	-1.6	2.2	46.6*	-1.0	0.9
CN1CCN(C2=Cc3ccc(Cl)cc3Sc3ccc(F)cc32)CC1	-4.7	-25.3	103.1*	-32.6	-0.1
CC(=O)NS(=O)(=O)c1ccc(NC(=O)c2cc(-c3cccs3)nc3ccccc23)cc1	0.6	-1.2	16.7	-17.4	36.7*
CCC(=O)N1c2ccccc2CC1C(=O)NCCc1ccc(OC)c(OC)c1 (stereo unspecified)	/	/	/	4.0	1.5
O=C1c2cccc3c(N4CCCCC4)ccc(c23)C(=O)N1c1ccccc1O	-3.0	-8.4	7.7	-4.6	35.7*
COc1cccc(-c2cc(C(=O)Nc3cc(OC)c(OC)c(OC)c3)no2)c1	0.4	-5.3	43.7*	-7.2	-1.9
COCCn1c(C)cc(O)c(C(c2ccc(Cl)cc2)N2CCCCC2)c1=O (stereo unspecified)	/	/	/	7.6	0.2
O=c1[nH]c(S)nc2sc3c(c12)CCCC3	-7.4	0.6	-4.4	6.3	-0.5
CCCCC1(C)OC(=O)C(=Cc2ccc(-c3ccc(Cl)c(C(=O)O)c3)o2)C(=O)O1 (stereo unspecified)	-0.3	7.5	41.9*	-3.3	-1.9
CC(=O)C(C)Oc1ncn(-c2ccccc2)n1 (stereo unspecified)	0.8	-17.1	33.4*	11.1	0.1
Nc1cccc(N2C(=O)c3cccc4c(N)ccc(c34)C2=O)c1	-3.1	-21.2	-18.2	1.9	49.1*
CN1CCN(CC(C)(C)NS(=O)(=O)c2ccc(Cl)cc2)CC1	-1.8	-19.7	-6.5	-14.1	-0.7
Fc1ccc(Nc2nc3ccccc3c3nncn23)c(Cl)c1	/	/	/	-3.0	0.1
CCN(CC)CC#CCC(O)(c1ccccc1)c1ccc(Br)cc1 (stereo unspecified)	0.0	-19.6	34.5*	-19.8	0.2
c1cncc(CSc2ccc(-c3cccnc3)nn2)c1	1.5	2.6	12.0	2.8	1.4
SMILES	D2 ag-1	D2 PAM-1	D2 antag	D2 PAM-2	D2 ag-2
COc1ccc(CCCNC(=O)C2(C)Cc3c(-c4cccc(C(N)=O)c4)ccnc3O2)cc1 (stereo unspecified)	76.4*	26.7	/	/	/
c1ccc(-c2onc3cc4c(cc23)OCCO4)cc1	?	117.0*	-1.4	4.2	-1.0
O=C(Cc1ccccc1)NC1CCN(Cc2ccccc2)CC1	-12.3	-20.1	36.4*	-26.9	1.2
COc1ccc(CCNC(=O)c2nonc2N)cc1OC	1.0	-15.0	7.1	-0.9	0.4
COc1cccc(/C=N\NC(=O)c2cc(OCC(F)(F)F)ccc2OCC(F)(F)F)c1	-4.4	-3.9	-4.3	30.8*	-0.8
COc1ccc(Cl)cc1C(=O)OCC(=O)c1ccc[nH]1	1.9	-1.2	-6.0	-3.6	0.4
N#Cc1cc(C(=O)c2cc(F)ccc2O)cn(-c2nccs2)c1=O	0.0	-4.5	34.2*	2.4	116.4*
C[C@@H]1CN([C@H](C)CO)C(=O)CCCn2cc(nn2)CO[C@H]1CN(C)C(=O)c1ccccc1	-5.1	-7.7	/	/	/
CCOC(=O)c1ccc(-c2ccc3[nH]c4ccccc4c(=O)c3c2)cc1F	-2.3	-0.8	30.9*	8.8	-0.3
CC(C)Cc1cc(CN2CCC(CO)(Cc3ccccc3)CC2)[nH]n1	-0.4	-18.2	47.4*	-22.7	-1.4
CN(Cc1ccc(Cl)cc1)C(CCc1ccccc1)C(=O)NC1CCCCC1 (stereo unspecified)	-6.1	-11.6	/	/	/
CCCCOc1cccc(C(=O)N(Cc2cccs2)c2ccc(OC)cc2)c1	/	/	/	-4.1	1.2
CCOC(=O)C1CCN(CC(=O)Nc2c(C(=O)OC)[nH]c3ccccc23)CC1	/	/	48.8*	-8.1	35.2*
COc1cc2c(cc1OC)CN(C(=O)Nc1ccccc1Cl)CC2	-2.4	0.1	34.7*	-18.3	0.9
COc1ccc(-c2nc(CN3CCN(C(=O)c4ccco4)CC3)c(C)o2)cc1OC	1.5	3.0	11.7	3.4	0.0
CCc1cccc(NC(=O)CCn2nc(C)cc2C)c1	/	/	/	-7.2	/
COc1ccc(N(C(=O)c2ccccc2OC(C)=O)C(C)C2CC2)cc1 (stereo unspecified)	-1.9	-4.2	30.5*	-25.4	-0.7
COc1ccc([C@H]2[C@H](C(=O)C(C)(C)C)N3N=Cc4ccccc4C3[C@]23N=C(c2ccccc2)OC3=O)cc1OC (stereo partly specified)	7.3	58.0*	23.6	-1.2	0.7
OCCC1CN(CCCc2ccccc2)CCN1CCc1ccccc1 (stereo unspecified)	3.3	-22.7	-16.1	3.0	-0.7
COCCN(C(=O)COc1ccccc1)c1nnc(-c2cccnc2)s1	0.7	27.9	-7.2	-1.3	0.2
Cc1cc(-c2ccc(C(C)C)c(S(=O)(=O)Nc3ccccn3)c2)on1	4.5	-2.7	31.2*	-3.5	-0.9
Cc1cc(N2CCN(C)CC2)nc2ccc(NC(=S)NCCN3CCc4ccccc4C3)cc12	-0.4	-20.4	14.5	-25.0	-0.8
COc1cc(CNc2ccc3[nH]c(=O)[nH]c3c2)cc(Br)c1OCC(=O)NC(C)(C)C	1.7	5.8	-0.2	5.0	-2.1
N#Cc1ccc(NC(=O)COC(=O)CSc2nnc(-c3ccc(Cl)cc3)o2)cc1	0.0	1.6	31.3*	-0.7	1.8
